Assay results published in PubChem BioAssay (Tox21).
Results filed as inconclusive are left out. A call without a number means that no potency is given here. The source made the active and inactive calls. Calls come from the whole dose curve; as a rule, active = well fitted cell-killing curve with a large enough effect in the repeat runs; inconclusive = weak or mixed curves, or effect the other way; inactive = no such curve, though single readings can be large or run the other way.

Assay: qHTS assay to identify small molecule agonists of the estrogen receptor alpha (ER-alpha) signaling pathway in the presence of an antagonist - cell viability counter screen (AID 1259386);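 note: cells exposed to compounds for 22 h at 37 °C before the viability read; nearly all actives have a fitted effect of over 30% in size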
Conditions: VM7Luc4E2 viability, CellTiter-Fluor fluorescence, 22 h; series mostly up to 92.4 µM
Excerpt: National Center for Advancing Translational Sciences [NCATS]
NIH Chemical Genomics Center [NCGC]
U.S. Environmental Protection Agency [EPA]
National Institutes of Environmental Health Sciences [NIEHS]
National Toxicology Program [NTP]
U.S. Food and Drug Administration [FDA]
Estrogen receptor (ER), a member of nuclear hormone receptor plays an important role in development, metabolic homeostasis and reproduction. Two subtypes of ER, ER-alpha and ER-beta, have similar expression patterns with some uniqueness in both types. Endocrine disrupting chemicals (EDCs) and their interactions with steroid hormone receptors like ER causes disruption of normal endocrine function. Therefore, it is important to understand the effect of environmental chemicals in ER signaling pathway. For identifying ER agonists, VM7Luc4E2 cell line has been used in the current assay.
VM7Luc4E2 cell line (provided by Denison MS, University of California) endogenously expresses full-length ER-alpha and is stably transfected with a plasmid containing four estrogen responsive elements (ERE) upstream of a luciferase reporter gene. This current screening for measuring luciferase reporter gene activity using VM7Luc4E2 cells against Tox21 10K library collection is a confirmation study on agonist mode screening in presence of ER-antagonist (ICI-182,780) at 10.0nM final concentration. The cytotoxicity of the compounds was tested in parallel by measuring the cell viability using CellTiter-Fluor assay system (Promega, Madison, WI) in the same wells.
Tox21 Assay Protocol Summary:
VM7Luc4E2 cells were cultured in phenol red free assay medium containing 10% charcoal stripped FBS for 5 days prior to the assay. The cells were dispensed at 4,000 cells in 4uL of assay medium per well into white wall/solid-bottom 1536-well plates (Corning Life Sciences, Corning, NY) using a Multidrop Combi (Thermo Fisher Scientific Inc., Waltham, MA) dispenser. After the assay plates were incubated at 37C and 5% CO2 for 24hr, 1uL of 10.0nM (final concentration) ICI-182,780 or assay buffer was added using two separate tips of Flying Reagent Dispenser (FRD, Aurora Discovery, San Diego, CA). Then 23nL of compounds dissolved in DMSO at 15 concentrations and positive controls or DMSO only was transferred to the assay plates by a Pintool station (Wako, San Diego, CA). The assay plates were incubated at 37C and 5% CO2 for 22hr. After 21hr incubation at 37C, 1uL/well CellTiter-Fluor reagent (Promega Corporation, Madison, WI) was added to each well using FRD and after 1hr incubation at 37C and 5% CO2, the fluorescence signal was measured on ViewLux plate reader (PerkinElmer, Shelton, CT).
Potency is the fitted concentration of half-maximal effect.

| Structure (SMILES) | Potency | activity change, negative = cytotoxicity |
| --- | --- | --- |
| SC1CCCC1 | inactive | – |
| C[Si](C)O[Si](C)(C)O[Si](C)(C)O[Si](C)C | inactive | – |
| CC(=O)O[C@@H]1C(=O)O[C@@H]2[C@H]1OC(=O)[C@@H]2OC(C)=O | inactive | – |
| O=C(O)C(c1ccc(Cl)cc1)c1ccc(Cl)cc1 | inactive | – |
| CC(=O)/C(C)=C/C1C(C)=CCCC1(C)C (stereo not given) | inactive | – |
| O=[N+]([O-])c1cc[n+]([O-])cc1 | 68.6 µM (active) | – |
| CCCCc1cc2ccccc2c(OCCN(C)C)n1 | inactive | – |
| CCC(C)N(C)C(=O)c1cc2ccccc2c(-c2ccccc2Cl)n1 (stereo not given) | inactive | – |
| O=CNc1ccccc1 | inactive | – |
| C1CCC2OC2C1 (stereo not given) | inactive | – |
| CCCCC(CC)(CO)CO | inactive | – |
| Cc1ccc(C(=O)C(C)CN2CCCCC2)cc1 (stereo not given) | inactive | – |
| CC1=CC(=O)/C(=C(/C)O)C(=O)O1 | inactive | – |
| CC[C@@H]1C[C@H](N(Cc2cc(C(F)(F)F)cc(C(F)(F)F)c2)C(C)=O)c2cc(C(F)(F)F)ccc2N1C(=O)OC(C)C | inactive | – |
| O=C(Nc1ccccc1)OCC(CN1CCCCC1)OC(=O)Nc1ccccc1 (stereo not given) | inactive | – |
| CCOC(=O)C1=C(C)NC(C)=C(C(=O)OC)C1c1cccc([N+](=O)[O-])c1 (stereo not given) | inactive | – |
| CCCCCOC(=O)COc1cc(N2C(=O)C3=C(CCCC3)C2=O)c(F)cc1Cl | inactive | – |
| O=c1[nH]cnc2ccccc12 | inactive | – |
| CCOc1cc(OCC)c(C(=O)CCC(=O)O)cc1OCC | inactive | – |
| CC(C)c1ccc2c(C(C)C)cc(C(C)C)c(S(=O)(=O)O)c2c1 | inactive | – |

| Structure (SMILES) | Potency | activity change, negative = cytotoxicity |
| --- | --- | --- |
| O=C(NN1CCCC1)NS(=O)(=O)c1ccc(Cl)cc1 | inactive | – |
| Nc1ccc(C(=O)N2CC3CC(CN(Cc4ccccc4)C3)C2)cc1 | inactive | – |
| CCCCCCCCCCCCC(=O)O | inactive | – |
| CC(=O)OCCc1ccccc1 | inactive | – |
| CCN(CCO)CCCC(C)Nc1ccnc2cc(Cl)ccc12 (stereo not given) | – | -3.53% [at 8.39 µM] (inactive) |
| CC(=O)N(O)CCCCCNC(=O)CCC(=O)N(O)CCCCCNC(=O)CCC(=O)N(O)CCCCCN | inactive | – |
| CC(C)(C)C(=O)OCOP(=O)(COCCn1cnc2c(N)ncnc21)OCOC(=O)C(C)(C)C | inactive | – |
| COC(=O)C(C)=O | inactive | – |
| CC(=O)N(CC(=O)N(C)C)c1ccccc1 | inactive | – |
| NC(N)=NN=C(/C=C/c1ccc([N+](=O)[O-])o1)/C=C/c1ccc([N+](=O)[O-])o1 | 9.44 µM (active) | – |
| Cc1c(Cn2ccnc2)c2ccccc2n1CCC(=O)O | inactive | – |
| CN(C(=O)CCCOc1ccc2[nH]c(=O)ccc2c1)C1CCCCC1 | inactive | – |
| C[C@H](CCC(=O)O)[C@H]1CC[C@H]2[C@@H]3[C@H](O)C[C@@H]4C[C@H](O)CC[C@]4(C)[C@H]3CC[C@]12C | inactive | – |
| O=C(O)/C=C/c1cnc[nH]1 | inactive | – |
| OCC1CC2CC1C1CCC(CO)C21 (stereo not given) | inactive | – |
| CC(=O)NCCCS(=O)(=O)O | inactive | – |
| O=C(O)[C@@H]1[C@H]2C[C@H]3c4[nH]c5ccccc5c4CCN3C[C@@H]2CC[C@@H]1O | inactive | – |
| CC(CN)CCCN (stereo not given) | inactive | – |
| CC1(C)CCC(C)(C)c2cc(NC(=O)c3ccc(C(=O)O)cc3)ccc21 | inactive | – |
| CCOc1ccc2[nH]cc(C(=O)NCc3ccccc3)c(=O)c2n1 | inactive | – |
